SARS PLpro yeast = blocks SARS-CoV papain-like protease in a yeast assay | Potency, µM (doses to about 32.9 µM), without a hit: top-dose activity, positive = growth rescue, hits mostly activators | 330,000 compounds, 0.19% hits | S. cerevisiae expressing SARS-CoV PLpro, growth rescue; also: 0% is about no effect; nearly all actives have a fitted effect of over 55% in size
NS1 inh = influenza NS1 inhibition. 270,000 compounds, 0.4% hits. Potency, µM (highest dose often 46.1 µM), for inactives: at the highest dose activity, positive = more growth; also: actives are rising curves; nearly all actives have a fitted effect of over 50% in size
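OD600 was taken as the measure of yeast growth restored by compound in an NS1-expressing S. cerevisiae strain. Cells had been washed out of glucose medium and diluted 1:100 into galactose -URA medium, pH 6.0.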
Pf growth 96h = P. falciparum growth inhibition at 96 hours | P. falciparum luciferase reporter growth, 96 h | Potency, µM (top dose mostly 28.7 µM), for inactives: top-dose activity change, negative = inhibition, most hits filed as inhibitors | 320,000 compounds, 6.9% hits | AID 504834; active = well fitted inhibition curve with a large enough effect; inconclusive = small, poorly fitted or top-dose-only effect, or another doubt; inactive = no such curve, though single readings can be large or run the other way; also: % is scaled to controls: 0 for no effect and ±100 for the full control effect
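P. falciparum expressing integrated firefly luciferase, in erythrocytes at 2% hematocrit, 0.05% parasitemia, incubated with compounds 96 h at 37 C, 5% CO2. Growth inhibition read as loss of luminescence; two-generation exposure targets delayed-death apicoplast inhibitors.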
Pf growth 48h = P. falciparum growth inhibition at 48 hours (one generation). P. falciparum luciferase growth in erythrocytes, 48 h. Potency, µM (doses to about 28.7 µM), inactives show top-dose activity change, negative = inhibition, hits mostly inhibitors. 310,000 compounds, 5.9% hits; active = well fitted inhibition curve with a large enough effect; inconclusive = small, poorly fitted or top-dose-only effect, or another doubt; inactive = no such curve, though single readings can be large or run the other way; also: % is scaled to controls: 0 for no effect and ±100 for the full control effect
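Luciferase-expressing parasites in RBCs, 2% Hct / 0.1% parasitemia final; RPMI 1640 + 0.5% Albumax; 37 C, 5% CO2, one generation; luminescence read-out, lower signal = inhibition.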
Numbers without * were called inactive; ? = inconclusive; . = no result given. Hits are enriched below; roughly 10% of the tested compounds scored in any of these assays. Unless noted, calls follow the shape of the full dose curve. Potency is read from the fitted curve at half-maximal effect.

SMILES	SARS PLpro yeast	NS1 inh	Pf growth 96h	Pf growth 48h
CCN(CC)CCC(c1cc(OC)c(OC)c(OC)c1)c1c(O)cc(OC)cc1OC (stereo not drawn)	1.3%	-3.0%	2.94µM*	3.29µM*
Cc1ccc(S(=O)(=O)N2CCC(C(=O)NCCC3=CCCCC3)CC2)c(C)c1	-2.5%	.	?	?
Cn1cc(C(=O)NC2CCCCCC2)c(=O)c2cc(S(=O)(=O)N3CCCC3)ccc21	-5.0%	-35.7%	41.0%	5.1%
CCOc1ccc2c(c1)C(N(CCN1CCOCC1)C(=S)Nc1ccccc1OC)CC(C)(C)O2 (stereo not drawn)	3.1%	.	10.4µM*	?
O=C(NCCCO)C(=O)NCc1ccncc1	1.5%	.	?	1.8%
Cn1nc(C(F)(F)F)c(C(=O)Nc2ccc(F)cc2F)c1Sc1cccc(C(F)(F)F)c1	15.2%	4.1%	8.28µM*	9.28µM*
CCCC(C(=O)NCc1ccco1)N(C(=O)CNS(=O)(=O)c1ccccc1)c1ccccc1OC (stereo not drawn)	5.7%	-48.7%	?	10.4µM*
COc1ccc(OC)c(NC(=O)Cn2c(=O)n(CC3CCCO3)c(=O)c3cc(OC)c(OC)cc32)c1 (stereo not drawn)	3.0%	-13.7%	?	-30.6%
CC(=O)O[C@]1(C(C)=O)CC[C@H]2[C@@H]3C[C@H](C)C4=CC(=O)CC[C@]4(C)[C@H]3CC[C@@]21C	-13.6%	-36.3%	11.7µM*	13.1µM*
Cc1ccc2nc(-c3cccc(S(=O)(=O)N4CC(C)OC(C)C4)c3)cn2c1 (stereo not drawn)	5.5%	-19.4%	-12.1%	?
CCn1cc(C(=O)NCc2ccccc2)c(=O)c2cc(F)c(N3CCN(C(=O)c4ccco4)CC3)cc21	8.1%	9.9%	1.65µM*	.
CCCCCCN=C(C)c1ccccc1O	0.8%	-1.6%	70.5%	61.0%
O=C(NNC(=S)NCC1CCCO1)c1cc(Br)ccc1Cl (stereo not drawn)	9.5%	18.4%	4.7%	?
O=C(NCCC1=CCCCC1)C1CCN(S(=O)(=O)c2cccc3nsnc23)CC1	2.5%	3.8%	1.85µM*	?
O=C(N/C(=C\c1ccco1)C(=O)N1CCCC1)c1ccccc1	1.2%	3.6%	124.3%	17.9%
CCOC(=O)c1c(NC(=O)c2ccco2)n(C2CCCCC2)c2nc3ccccc3nc12	-24.6%	14.2%	10.4µM*	?
CC(C)(S)[C@H](N)C(=O)O	.	9.3%	.	.
COc1ccc(N(C(=O)CCl)C(C(=O)NCCc2ccccc2)c2cccs2)cc1 (stereo not drawn)	-27.0%	-26.8%	102.6%	14.7µM*
CCSCCc1nnc(NC(=O)Nc2cccc(C(F)(F)F)c2)s1	1.7%	-6.8%	?	5.22µM*
O=C1c2ccccc2CC1(Cc1ccccc1)Cc1ccccc1	-36.8%	-13.5%	?	13.1µM*
COc1cccc(NC(=O)C(=O)N/N=C(\C)CC(=O)Nc2ccc(NC(C)=O)cc2)c1	-6.5%	-3.6%	113.6%	127.6%
COC(=O)C1=CN(c2ccc(F)cc2)C=C(C(=O)OC)C1c1ccc([N+](=O)[O-])cc1	-0.8%	12.8%	9.28µM*	7.38µM*
COc1ccccc1N1CCN(S(=O)(=O)c2ccccc2)CC1	-4.2%	0.2%	.	?
COCCNC(=S)N1CCc2cc(OC)c(OC)cc2C1COc1cc(C)cc(C)c1 (stereo not drawn)	12.6%	7.2%	?	11.7µM*
NNC(=O)c1nc[nH]c1C(=O)Nc1ccccc1	4.7%	?	10.4µM*	24.9%
SMILES	SARS PLpro yeast	NS1 inh	Pf growth 96h	Pf growth 48h
COc1ccc(-n2c(CCc3ccccc3)nnc2SCC(=O)c2ccc(Cl)cc2)cc1	3.6%	?	?	13.1µM*
COc1ccc(C2CC(=O)c3cnc(NC(=O)c4ccccc4OC)nc3C2)c(OC)c1 (stereo not drawn)	-13.5%	-60.6%	9.28µM*	?
COC(=O)CN(C)C(=O)c1cccc(OC2CCN(S(=O)(=O)N(C)C)CC2)c1	2.7%	13.3%	-10.3%	4.1%
C/C=C(\C)C(=O)NNC(=O)c1sc(-c2ccccc2)nc1C	-0.5%	-3.3%	0.0%	110.5%
CCC(C(=O)c1ccccc1)N(C(=O)c1ccccc1Cl)N1C(=O)C2C3C=CC(C3)C2C1=O (stereo not drawn)	-1.6%	-2.5%	10.4µM*	?
O=C(/C=C/c1ccc(Cl)cc1)Nc1ccc(N2CCOCC2)cc1	1.3%	1.7%	11.6%	-10.6%
Cc1nnc(SCC(=O)Nc2nsc(-c3ccccc3)n2)s1	-5.8%	2.9%	7.38µM*	26.2%
CCOc1ccc(Nc2oc(-c3ccc(Cl)cc3)nc2C#N)cc1	-7.2%	-2.9%	16.0%	31.8%
CC(C)[C@]1(c2ccc(Cl)cc2)ON(c2ccccc2C(F)(F)F)C1=O	3.5%	.	1.65µM*	1.85µM*

Source: PubChem BioAssay
